Article PMC5540273 (PLoS ONE, 2017)

How the values were obtained:
Conditions in all cases: concentration: 1 μM,replicates: in singlicate; n = 1
[1] = test system: TYK2(JH2domain-pseudokinase)
[2] = test system: TYRO3
[3] = test system: ULK1
[4] = test system: ULK2
[5] = test system: ULK3
[6] = test system: T1, VEGFR2
T1 construct: gene KDR

[7] = test system: T2, VPS34
T2 construct: gene PIK3C3

[8] = test system: VRK2
[9] = test system: WEE1
[10] = test system: WEE2
[11] = test system: WNK1
[12] = test system: WNK2
[13] = test system: WNK3
[14] = test system: WNK4
[15] = test system: T3, YANK1
T3 construct: gene STK32A

[16] = test system: T4, YANK2
T4 construct: gene STK32B

[17] = test system: T5, YANK3
T5 construct: gene STK32C

[18] = test system: T6, YES
T6 construct: gene YES1

[19] = test system: T7, YSK1
T7 construct: gene STK25

[20] = test system: T8, YSK4
T8 construct: gene MAP3K19
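Further: KINOMEscan kinase panel screen.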

Compound | %Inh [1] | %Inh [2] | %Inh [3] | %Inh [4] | %Inh [5] | %Inh [6] | %Inh [7] | %Inh [8] | %Inh [9] | %Inh [10] | %Inh [11] | %Inh [12] | %Inh [13] | %Inh [14] | %Inh [15] | %Inh [16] | %Inh [17] | %Inh [18] | %Inh [19] | %Inh [20]
Cc1cc2cn[nH]c2cc1-c1cccc2c(N)c(C(N)=O)nnc12 | 65% | 15% | 28% | 30% | 50% | 13% | 19% | 21% | 12% | 29% | 21% | 3% | 23% | 11% | 26% | 0% | 0% | 0% | 0% | 71%
Cl.Oc1cc(-c2nc(-c3ccccc3)[nH]c2-c2ccncc2)ccc1Cl [SB-386023] | 0% | 58% | 7% | 25% | 25% | 20% | 14% | 0% | 0% | 11% | 0% | 0% | 0% | 38% | 0% | 26% | 0% | 31% | 0% | 0%
Cl.Cl.NC[C@H](Cc1ccc(C(F)(F)F)cc1)NC(=O)c1cc(Br)c(-c2ccnc3[nH]ccc23)s1 [GSK1487252] | 16% | 0% | 5% | 19% | 6% | 34% | 0% | 0% | 0% | 0% | 10% | 0% | 13% | 39% | 56% | 69% | 13% | 19% | 30% | 88%
C[C@@H](Oc1cc(-c2cnn(C3CCNCC3)c2)cnc1N)c1c(Cl)ccc(F)c1Cl | 43% |  | 67% | 53% | 32% | 22% | 0% | 11% | 0% | 0% | 11% | 46% | 0% | 8% | 6% | 0% | 0% | 17% | 0% | 72%
Cc1ccc2c(-c3ccncc3)c(-c3ccc(F)cc3)nn2c1.Cl [GW461484] | 2% | 0% | 7% | 0% | 23% | 2% | 0% | 0% | 3% | 1% | 0% | 0% | 26% | 22% | 31% | 15% | 12% | 0% | 7% | 0%
CCn1c(-c2nonc2N)nc2c(C#CC(C)(C)O)nc(OCCN)cc21.Cl.Cl [GSK902056] | 9% | 0% | 33% | 0% | 13% | 0% | 0% | 0% | 6% | 15% | 12% | 24% | 28% | 2% | 12% | 0% | 35% | 19% | 0% | 99.7%
O=C(NCCCN1CCOC1=O)c1cnc(NCc2cc(Cl)ccc2Cl)nc1NC1CCCC1 | 0% | 46% | 0% | 0% | 0% | 0% | 0% | 7% | 0% | 0% | 0% | 0% | 0% | 18% | 0% | 0% | 2% | 31% | 0% | 11%
C[C@@H]1CCN(C(=O)CC#N)C[C@@H]1N(C)c1ncnc2[nH]ccc12 |  | 0% | 0% | 0% | 0% | 0% | 0% | 0% | 0% | 2% | 0% | 0% | 0% | 0% |  | 0% | 0% | 0% | 0% | 8%
CCN(CC)CCCCNc1ncc2cc(-c3c(Cl)cccc3Cl)c(NC(=O)NC(C)(C)C)nc2n1 | 0% | 8% | 0% | 29% | 0% | 90.4% | 12% | 0% | 3% | 3% | 0% | 51% | 0% | 0% | 53% | 32% | 0% | 94.6% | 58% | 49%
CN(C)CC(O)COc1ccc(Nc2nccc(-c3cnn4nc(N5CCOCC5)ccc34)n2)cc1 (centres unmarked) [GW767488] | 97.3% | 10% | 98.8% | 96.3% | 61% | 20% | 95.4% | 0% | 8% | 0% | 18% | 0% | 18% | 0% | 29% | 0% | 0% | 0% | 17% | 90%
Nc1nc(Nc2ccccc2)cc(-c2ccc3c(N)n[nH]c3c2)n1 [GSK2225749] | 45% | 0% | 92.8% | 62% | 16% | 5% | 3% | 0% | 0% | 0% | 5% | 0% | 7% | 0% | 15% | 0% | 6% | 0% | 0% | 46%
Cc1n[nH]c2ccc(-c3cc(OC[C@@H](N)Cc4ccccc4)cnc3-c3ccoc3)cc12.O=C(O)C(F)(F)F.O=C(O)C(F)(F)F [GSK507358] | 19% | 0% | 0% | 8% | 22% | 0% | 0% | 33% | 35% | 15% | 8% | 11% | 0% | 6% | 72% | 90.5% | 47% | 22% | 22% | 99.8%
Cl.Cl.NC[C@H](CC1CCCCC1)NC(=O)c1cc(Br)c(-c2ccnc3[nH]ccc23)s1 [GSK1581427] | 5% | 0% | 28% | 0% | 10% | 7% | 0% | 0% | 3% | 10% | 0% | 3% | 5% | 0% | 42% | 0% | 18% | 1% | 0% | 99.6%
O=C(NCCNc1ccnc(NCc2ccc(F)cc2)n1)c1cc2ccccc2s1 [GSK1379944] | 10% | 4% | 3% | 0% | 0% | 0% | 0% | 0% | 3% | 19% | 10% | 1% | 4% | 3% | 19% | 0% | 7% | 11% | 0% | 27%
Cc1cc(C(=O)Nc2ccc(Oc3ccc4nc(NC(=O)C5CC5)cn4n3)cc2)nn1-c1ccccc1 | 0% | 37% | 0% | 0% | 0% |  | 0% | 0% | 15% | 7% | 0% | 0% | 0% | 10% | 0% | 3% | 0% | 25% | 1% | 1%
CNC(=O)c1ccccc1Sc1ccc2c(/C=C/c3ccccn3)n[nH]c2c1 | 0% | 0% | 20% | 58% |  | 99.9% | 3% | 0% | 0% |  | 0% | 11% | 0% | 0% | 19% | 0% | 0% | 0% | 0% | 78%
Cc1ccc(-n2nc(C(C)(C)C)cc2NC(=O)Nc2ccc(OCCN3CCOCC3)c3ccccc23)cc1 [GW839464] | 0% | 37% | 0% | 0% | 0% | 37% | 21% | 0% | 0% | 14% | 0% | 1% | 0% | 0% | 0% | 0% | 0% | 32% | 0% | 0%
CC(C)Nc1cc(-c2ccc3c(N)n[nH]c3c2)nc(N)n1 [GSK2221681] | 8% | 0% | 76% | 22% | 9% | 4% | 0% | 0% | 8% | 0% | 0% | 0% | 0% | 0% | 37% | 0% | 2% | 4% | 14% | 41%
CCN(CC)CCOc1ccc(Nc2ncc3cc(-c4c(Cl)cccc4Cl)c(=O)n(C)c3n2)cc1 [SB-601273] | 25% | 100% | 92.4% | 95.2% | 59% | 97.6% | 44% | 46% | 99.9% | 99.7% | 26% | 86% | 66% | 42% | 95.1% |  | 27% | 100% | 37% | 99.2%
CC(C)N1C(=O)Cc2cc(Nc3ncc(C(F)(F)F)c(NCc4cccc(S(C)(=O)=O)c4)n3)ccc21 | 29% | 0% | 60% | 54% | 59% | 74% | 55% | 39% | 38% | 7% | 0% | 1% | 0% | 23% | 6% | 0% | 0% | 9% | 0% | 99.8%
Cc1occc1-c1nc(N)c(OC[C@@H](N)Cc2c[nH]c3ccccc23)cc1-c1cc2c(C)n[nH]c2cn1 [GSK1660450] | 0% | 0% | 33% | 22% | 11% | 0% | 18% | 90.1% | 0% | 15% | 0% | 5% | 0% | 0% | 96.6% | 95.2% | 93.1% | 40% | 57% | 99.7%
C[C@H]1Oc2cc(cnc2N)-c2c(nn(C)c2C#N)CN(C)C(=O)c2ccc(F)cc21 | 0% | 5% | 0% | 0% | 0% | 3% | 0% | 42% | 0% | 16% | 0% | 2% | 0% | 0% | 0% | 12% | 3% | 2% | 0% | 0%
COc1ccc(C[C@@H](CN)NC(=O)c2cc(Br)c(-c3ccnc4[nH]ccc34)s2)cc1.Cl.Cl [GSK1389063] | 23% | 0% | 40% | 16% | 12% | 58% | 35% | 47% | 0% | 18% | 11% | 32% | 5% | 0% | 71% | 46% | 50% | 22% | 100% | 99.6%
NC(=O)c1cc(-c2ccccc2)cc2c(C3CCNCC3)c[nH]c12 [GSK301362] | 99.7% | 1% | 23% | 29% | 18% | 0% | 0% | 0% | 14% | 11% | 11% | 6% | 17% | 41% | 4% | 0% | 26% | 24% | 1% | 50%
C=CC(=O)Nc1cc2c(Nc3ccc(F)c(Cl)c3)ncnc2cc1OCCCN1CCOCC1 [GW781483] | 21% | 29% | 0% | 17% | 14% | 0% | 6% | 0% | 0% | 20% | 16% | 0% | 20% | 0% | 17% | 0% | 0% | 15% | 0% | 49%
Cl.Cl.Nc1nc(-c2ccc3c(N)n[nH]c3c2)cc(N2CCCC(NC(=O)c3ccccc3)C2)n1 (centres unmarked) [GSK2286775] | 38% | 0% | 11% | 2% | 36% | 9% | 0% | 0% | 18% | 0% | 37% | 10% | 19% | 0% | 0% | 0% | 0% | 14% | 22% | 36%
CN(C)CCOc1ccc(-c2cc(-c3c[nH]nc3-c3ccccn3)ccn2)cc1 [GW835314] | 21% | 8% | 0% | 31% | 4% | 6% | 0% | 0% | 0% | 11% | 9% | 13% | 0% | 0% | 89% | 0% | 0% | 55% | 0% | 28%
